PubChem BioAssay (Tox21)
Inconclusive results are not listed. The source made the active and inactive calls. Unless noted, calls follow the shape of the full dose curve.

Key:
[1] = target: Peroxisome proliferator-activated receptor delta (Homo sapiens) (UniProt Q03181); experiment: qHTS assay to identify small molecule agonists of the peroxisome proliferator-activated receptor delta (PPARd) signaling pathway (AID 743212)
In short: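 GeneBLAzer PPARd UAS-bla HEK293H cells (beta-lactamase reporter under UAS control), plated and rested 5 h at 37 C, then exposed to compounds in DMSO at 37 C; LiveBLAzer B/G FRET substrate added, 2 h room temperature, fluorescence read.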

[2] = qHTS assay to identify small molecule antagonists of the peroxisome proliferator-activated receptor delta (PPARd) signaling pathway - cell viability counter screen (AID 743213; active = well fitted curve in the direction sought with a large enough effect in the repeat runs; an effect the other way counts as inactive or inconclusive; also: nearly all actives have a fitted effect of over 50% in size)
In short: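 HEK293H cells with the PPARd UAS-bla reporter, co-treated 17 h at 37 C with compounds and L165041 (300 nM final), were lysed with CellTiter-Glo. Luminescence indicated viable cell content.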

[3] = target: Peroxisome proliferator-activated receptor delta (Homo sapiens) (UniProt Q03181); experiment: qHTS assay to identify small molecule antagonists of the peroxisome proliferator-activated receptor delta (PPARd) signaling pathway (AID 743215; active = well fitted inhibition curve with a large enough effect in the signal ratio in the repeat runs, not every such curve was filed as active; the % refers to the signal ratio;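 also: cells stimulated with agonist L165041 at 300 nM final during compound exposure; series mostly up to about 62 µM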)
In short: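 Read-out is beta-lactamase FRET fluorescence, measured 2 h after substrate addition at room temperature. Beforehand, UAS-bla HEK293H cells carrying the PPARd reporter were exposed to compounds with L165041 at 300 nM final for 17 h at 37 C.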

[4] = target: Bile acid receptor (Homo sapiens) (UniProt Q96RI1); experiment: qHTS assay to identify small molecule antagonists of the farnesoid-X-receptor (FXR) signaling pathway (AID 743217; active = well fitted inhibition curve with a large enough effect in the signal ratio in the repeat runs, not every such curve was filed as active; the % refers to the signal ratio)
In short: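 HEK 293T FXR-UAS-bla, 5000 cells/well; compound + CDCA 50 uM final; 16 h, 37 °C; B/G FRET substrate 2 h RT; fluorescence.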

[5] = qHTS assay to identify small molecule agonists of the farnesoid-X-receptor (FXR) signaling pathway - cell viability counter screen (AID 743218; active = well fitted curve in the direction sought with a large enough effect in the repeat runs; an effect the other way counts as inactive or inconclusive; also: nearly all actives have a fitted effect of over 45% in size)
In short: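 HEK 293T FXR-bla cells; 5 h pre-incubation, 16 h compound exposure at 37 C; LiveBLAzer substrate 2 h RT, then CellTiter-Glo 30 min RT, luminescence.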

[6] = target: Bile acid receptor (Homo sapiens) (UniProt Q96RI1); experiment: qHTS assay to identify small molecule agonists of the farnesoid-X-receptor (FXR) signaling pathway (AID 743220; active = well fitted activation curve with a large enough effect in the signal ratio in the repeat runs, not every such curve was filed as active; the % refers to the signal ratio)
In short: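 Beta-lactamase reporter under UAS control in GeneBLAzer FXR HEK 293T cells (5000/well) measured with LiveBLAzer FRET substrate after 2 h at room temperature. Compound exposure lasted 16 h at 37C.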

[7] = qHTS assay to identify small molecule antagonists of the farnesoid-X-receptor (FXR) signaling pathway - cell viability counter screen (AID 743221; active = well fitted cell-killing curve with a large enough effect in the repeat runs, not every such curve was filed as active; also: nearly all actives have a fitted effect of over 50% in size)
In short: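 CellTiter-Glo, 30 min RT, luminescence; same wells as the LiveBLAzer FRET read. Cells: FXR-UAS-bla HEK 293T. Treatment: compound with chenodeoxycholic acid 50 uM final, 16 h at 37 C.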

[8] = qHTS assay to identify small molecule agonists of the vitamin D receptor (VDR) signaling pathway - cell viability counter screen (AID 743224; active = well fitted curve in the direction sought with a large enough effect in the repeat runs; an effect the other way counts as inactive or inconclusive; also: series mostly up to about 63 µM; nearly all actives have a fitted effect of over 50% in size)
In short: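 Luminescence from CellTiter-Glo, read after 30 min at room temperature, reports viability of VDR-bla cells treated with compounds for 16 h at 37C in the wells used for the beta-lactamase FRET read.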

[9] = qHTS assay to identify small molecule antagonists of the vitamin D receptor (VDR) signaling pathway - cell viability counter screen (AID 743225; active = well fitted curve in the direction sought with a large enough effect in the repeat runs; an effect the other way counts as inactive or inconclusive; also: nearly all actives have a fitted effect of over 50% in size)
In short: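 Cytotoxicity toward the VDR-bla HEK 293T line was scored by ATP-based CellTiter-Glo luminescence, read in the wells already used for the beta-lactamase readout after 16 h compound treatment under 3 nM 1-alpha,25-dihydroxyvitamin D3 stimulation.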

[10] = qHTS assay to identify small molecule agonists of the NFkB signaling pathway - cell viability counter screen (AID 1159515); also: series mostly up to about 61 µM; nearly all actives have a fitted effect of over 55% in size
In short: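 Luminescence from CellTiter-Glo (30 min, room temperature) gives viability, measured in the same wells as the beta-lactamase reporter read. Cells were NFkB-bla ME-180, 2,000 per well, treated 5 hr with compounds.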

[11] = qHTS assay to identify small molecule agonists of the endoplasmic reticulum stress response signaling pathway (AID 1159516; active = well fitted activation curve with a large enough effect in the signal ratio in the repeat runs, not every such curve was filed as active; the % refers to the signal ratio)
In short: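 Read-out is beta-lactamase cleavage of a FRET substrate (405 nm excitation; 460 and 530 nm emissions) in ESRE-bla HeLa cells after a 5 hr compound exposure at 37 C. Substrate incubation ran 2 hr at room temperature.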

[12] = qHTS assay to identify small molecule agonists of the endoplasmic reticulum stress response signaling pathway - cell viability counter screen (AID 1159517)
In short: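 Luminescence readout: CellTiter-Glo, 30 min RT, same wells as the ESRE-bla reporter read. HeLa ESRE-bla, 1,500 cells/well, o/n 37 C; cpd 5 hr 37 C/5% CO2.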

[13] = qHTS assay to identify small molecule antagonists of the retinoid-related orphan receptor gamma (ROR-gamma) signaling pathway - cell viability counter screen (AID 1159520; active = well fitted curve in the direction sought with a large enough effect in the repeat runs; an effect the other way counts as inactive or inconclusive; also: nearly all actives have a fitted effect of over 50% in size)
In short: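 Tet-on ROR gamma CHO cells (1,000/well) were plated 4 hr, given compounds in DMSO for 2 hr at 37 C, then induced with 1 uM final doxycycline for 16 hr. Viability was read as ATP by CellTiter-Glo luminescence after 30 min.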

[14] = target: Nuclear receptor ROR-gamma (Homo sapiens) (UniProt P51449); experiment: qHTS assay to identify small molecule antagonists of the retinoid-related orphan receptor gamma (ROR-gamma) signaling pathway (AID 1159521; active = well fitted curve in the direction sought with a large enough effect in the repeat runs; an effect the other way counts as inactive or inconclusive)
In short: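 Readout: ONE-Glo luciferase luminescence, 30 min at room temperature. System: Tet-on RORγ CHO, RORE-LUC. Sequence: compound 2 h, doxycycline 1 uM final, 16 h at 37 C.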

[15] = qHTS assay to identify small molecule agonists of the AP-1 signaling pathway (AID 1159526)
[16] = target: Retinoic acid receptor RXR-alpha (Homo sapiens) (UniProt P19793); experiment: qHTS assay to identify small molecule agonists of the RXR signaling pathway (AID 1159527); also: nearly all actives have a fitted effect of over 35% in size
In short: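 Reporter activation is measured as beta-lactamase activity via FRET substrate cleavage (emission 460/530 nm) in HEK 293T cells expressing an RXR-alpha-driven bla construct, following 16 hr compound exposure at 37 C.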

[17] = qHTS assay to identify small molecule agonists of the RXR signaling pathway - cell viability counter screen (AID 1159529; active = well fitted curve in the direction sought with a large enough effect in the repeat runs; an effect the other way counts as inactive or inconclusive)
In short: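 Tox21 10K compounds were tested for cytotoxicity against GeneBLAzer RXR-alpha HEK 293T cells grown in 2% charcoal-stripped FBS. Exposure lasted 16 hr at 37 C, 5% CO2; viability read by CellTiter-Glo luminescence.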

[18] = qHTS assay to identify small molecule agonists of the AP-1 signaling pathway - cell viability counter screen (AID 1159525); also: nearly all actives have a fitted effect of over 55% in size
In short: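 ME-180 AP-1-bla, 2500 cells/well, Opti-MEM + 0.5% dialyzed FBS; overnight 37 °C; cpd 15-pt titration, 5 h 37 °C; CellTiter-Glo 30 min RT; luminescence read; normalised to TOAB and DMSO controls.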

[19] = target: Vitamin D3 receptor (Homo sapiens) (UniProt P11473); experiment: qHTS assay to identify small molecule agonists of the vitamin D receptor (VDR) signaling pathway (AID 743222)
In short: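 VDR-bla cells, 2,000/well; 4 h preincubation 37C; cpd (DMSO) 16 h; LiveBLAzer B/G substrate 2 h RT; fluorescence intensity read.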

[20] = target: Vitamin D3 receptor (Homo sapiens) (UniProt P11473); experiment: qHTS assay to identify small molecule antagonists of the vitamin D receptor (VDR) signaling pathway (AID 743223; active = well fitted inhibition curve with a large enough effect in the signal ratio in the repeat runs, not every such curve was filed as active; the % refers to the signal ratio)
In short: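 After VDR-bla cells are plated and left 4 h at 37C, DMSO-dissolved compounds and 3 nM (final) calcitriol agonist are added. Incubation continues 16 h at 37C; FRET beta-lactamase substrate then develops 2 h at room temperature.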

Measured: Potency

Chain of Bile acid receptor (Homo sapiens) (Q96RI1 whole entry, looked up): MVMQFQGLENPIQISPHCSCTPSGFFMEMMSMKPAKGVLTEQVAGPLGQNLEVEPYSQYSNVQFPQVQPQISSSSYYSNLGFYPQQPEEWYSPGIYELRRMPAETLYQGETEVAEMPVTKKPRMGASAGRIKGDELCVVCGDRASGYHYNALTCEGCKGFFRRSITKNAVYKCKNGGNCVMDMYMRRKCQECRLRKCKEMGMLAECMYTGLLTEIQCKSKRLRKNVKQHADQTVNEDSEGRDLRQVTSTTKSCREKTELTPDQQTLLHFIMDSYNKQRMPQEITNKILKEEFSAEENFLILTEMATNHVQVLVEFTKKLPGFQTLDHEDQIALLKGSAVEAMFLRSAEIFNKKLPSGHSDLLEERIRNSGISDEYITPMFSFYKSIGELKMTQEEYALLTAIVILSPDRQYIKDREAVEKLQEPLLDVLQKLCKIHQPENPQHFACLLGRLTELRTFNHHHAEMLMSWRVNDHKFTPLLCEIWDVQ
Chain of Vitamin D3 receptor (Homo sapiens) (P11473 whole entry, looked up): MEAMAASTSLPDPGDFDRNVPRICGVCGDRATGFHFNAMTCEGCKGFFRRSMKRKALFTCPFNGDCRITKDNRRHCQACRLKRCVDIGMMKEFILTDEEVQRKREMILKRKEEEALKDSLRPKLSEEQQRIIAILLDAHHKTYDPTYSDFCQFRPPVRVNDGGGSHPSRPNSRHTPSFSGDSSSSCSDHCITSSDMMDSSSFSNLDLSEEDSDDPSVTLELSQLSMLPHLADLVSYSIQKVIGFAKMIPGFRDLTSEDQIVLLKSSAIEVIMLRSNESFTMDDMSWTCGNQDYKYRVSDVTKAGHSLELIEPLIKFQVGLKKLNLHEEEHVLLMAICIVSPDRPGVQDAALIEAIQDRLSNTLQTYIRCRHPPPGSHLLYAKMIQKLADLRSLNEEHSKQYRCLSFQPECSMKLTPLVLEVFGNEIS
Chain of Retinoic acid receptor RXR-alpha (Homo sapiens) (P19793 whole entry, looked up): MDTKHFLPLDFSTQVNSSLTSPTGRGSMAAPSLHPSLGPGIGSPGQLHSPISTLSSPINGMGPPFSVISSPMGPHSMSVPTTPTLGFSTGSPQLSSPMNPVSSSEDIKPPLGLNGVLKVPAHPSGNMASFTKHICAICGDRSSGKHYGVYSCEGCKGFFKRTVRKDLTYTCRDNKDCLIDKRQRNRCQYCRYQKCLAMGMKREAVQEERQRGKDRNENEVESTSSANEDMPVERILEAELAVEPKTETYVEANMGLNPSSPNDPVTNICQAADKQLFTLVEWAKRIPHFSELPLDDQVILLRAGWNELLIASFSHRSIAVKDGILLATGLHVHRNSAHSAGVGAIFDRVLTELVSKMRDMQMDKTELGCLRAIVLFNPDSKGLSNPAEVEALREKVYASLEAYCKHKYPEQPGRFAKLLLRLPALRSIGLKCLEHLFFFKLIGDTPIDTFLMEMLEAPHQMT
Chain of Peroxisome proliferator-activated receptor delta (Homo sapiens) (Q03181 whole entry, looked up): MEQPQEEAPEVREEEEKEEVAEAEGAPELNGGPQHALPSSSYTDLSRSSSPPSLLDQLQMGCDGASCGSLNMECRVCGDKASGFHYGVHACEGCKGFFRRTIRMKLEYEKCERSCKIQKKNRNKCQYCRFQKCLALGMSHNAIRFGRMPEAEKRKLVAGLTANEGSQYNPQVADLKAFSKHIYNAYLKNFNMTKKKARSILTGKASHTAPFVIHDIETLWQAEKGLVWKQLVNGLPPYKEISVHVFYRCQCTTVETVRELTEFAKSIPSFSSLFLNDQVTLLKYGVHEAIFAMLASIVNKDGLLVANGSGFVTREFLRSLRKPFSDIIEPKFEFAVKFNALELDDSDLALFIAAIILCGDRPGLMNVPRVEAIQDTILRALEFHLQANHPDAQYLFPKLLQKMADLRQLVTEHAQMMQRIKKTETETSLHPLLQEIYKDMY

O=C(O)Cc1c(Cl)ccc(Cl)c1Cl
not listed: [18] | [19] | [20]
inactive: all other assays above

OCCC(F)(F)C(F)(F)C(F)(F)C(F)(F)C(F)(F)C(F)(F)F
not listed: [9] | [17] | [19] | [20]
inactive: all other assays above

C=CCN(CC=C)CC=C
not listed: [3] | [4] | [6] | [18] | [20]
inactive: all other assays above

N#Cc1cc(NC(=O)C(=O)O)c(Cl)c(NC(=O)C(=O)O)c1
not listed: [4] | [6] | [9] | [17]
inactive: all other assays above

CC(=O)OCC(=O)[C@@]1(O)CC[C@H]2[C@@H]3CCC4=CC(=O)C=C[C@]4(C)[C@H]3[C@@H](O)C[C@@]21C
not listed: [3] | [4] | [6] | [7] | [18]
inactive: all other assays above

c1coc(Cn2cccc2)c1
not listed: [1] | [3] | [8] | [17] | [19] | [20]
inactive: all other assays above

O=Cc1ccc(C(=O)O)cc1
not listed: [1] | [3] | [4] | [6] | [9] | [17] | [19] | [20]
inactive: all other assays above

CCCc1ccc(O)c(OC)c1
not listed: [1] | [3] | [4] | [6] | [7] | [9] | [17] | [20]
inactive: all other assays above

CC1(C)CC(N)CC(C)(C)N1
not listed: [9] | [18] | [20]
inactive: all other assays above

Cc1cc(C)c(N)c(Cl)c1
not listed: [4] | [6] | [18]
inactive: all other assays above

Cc1ccccc1OCC(=O)O
not listed: [7] | [8] | [17] | [20]
inactive: all other assays above

CC(=O)O[C@@H]1CC2C3CCc4cc(OC(=O)c5ccccc5)ccc4C3CCC2(C)[C@H]1OC(C)=O (stereo partly drawn)
not listed: [1] | [3] | [9] | [17]
inactive: all other assays above

CN(C)CCC[C@@]1(c2ccc(F)cc2)OCc2cc(C#N)ccc21
not listed: [4] | [6] | [9] | [17] | [20]
inactive: all other assays above

CCCCN1C(=O)c2ccccc2C1=O
not listed: [1] | [2] | [3] | [6] | [20]
inactive: all other assays above

C=COCCCCO
not listed: [4] | [6] | [17] | [19] | [20]
inactive: all other assays above
